Data as given in PubChem BioAssay (NCI).
This is part of a sample that, as a whole, favours compounds with a hit. Of some 83,000 tested, about 20% had one in any assay.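 Each cell line was grown in a 96-well plate and treated with one concentration of compound for 48 hours. Values below 10 were considered active.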 Calls of active or inactive are those of the source.

Assays:
Test in all cases: NCI-60 one-dose screen, 48 h (100 = growth as untreated, 0 = no growth, -100 = all killed)
Details in all cases: 10 µM unless noted
[1] = system: HCT-15 colon
[2] = system: HT29 colon
[3] = system: SNB-75 CNS
[4] = system: SNB-19 CNS
[5] = system: U251 CNS
[6] = system: PC-3 prostate
[7] = system: SK-MEL-5 melanoma
[8] = system: UACC-62 melanoma
[9] = system: LOX IMVI melanoma
[10] = system: SK-MEL-28 melanoma
[11] = system: SK-MEL-2 melanoma
[12] = system: EKVX NSCLC
[13] = system: SN12C renal
[14] = system: TK-10 renal
[15] = system: ACHN renal
[16] = system: CAKI-1 renal
[17] = system: A498 renal
[18] = system: CCRF-CEM leukemia
[19] = system: MOLT-4 leukemia
[20] = system: UO-31 renal

Measured: growth

COc1ccc2c(c1)sc1nc(-c3ccccc3)c(-c3cccc4ccccc34)n12
inactive: [1] 23% | [3] 23.2% | [4] 29.8% | [5] 21.3% | [6] 24.3% | [7] 24.9% | [8] 35.5% | [9] 38.6% | [10] 52.1% | [11] 27.5% | [12] 28.7% | [13] 44.7% | [14] 37.9% | [15] 49.1% | [16] 29.3% | [18] 22.3% | [19] 27.1%
active: [2] 1.35% | [17] 0.895%

Cc1ccncc1NC=O
inactive: [1] 104% | [2] 111% | [3] 103% | [4] 102% | [5] 101% | [6] 99% | [7] 101% | [8] 101% | [9] 104% | [10] 112% | [11] 108% | [12] 101% | [13] 110% | [14] 102% | [16] 95.8% | [17] 103% | [18] 104% | [19] 108%

O=C1Nc2ccc(Cl)cc2/C1=C\c1c(-c2ccc(F)cc2)nc2ccccn12
active: [2] 0.999% | [3] -49.4% | [7] -28.4% | [8] 7.95% | [9] -30.1% | [10] 6.38% | [13] 6.4% | [20] 6.63% | [17] -18% | [18] 5.38% | [19] -4.17%
inactive: [1] 21.4% | [4] 41.6% | [5] 23.2% | [6] 18.8% | [11] 66.2% | [14] 82.8% | [15] 31.4% | [16] 40.2%

CCOC(=O)C1=C(C(=O)OCC)N(c2cc(OC)c(OC)c(OC)c2)C(N)=C(C#N)C1c1cc(=O)[nH]c2ccccc12 (centres undefined)
inactive: [1] 106% | [2] 112% | [3] 83% | [4] 98.4% | [5] 98.7% | [6] 123% | [7] 95.9% | [8] 88.6% | [9] 93.7% | [10] 114% | [11] 115% | [12] 89.3% | [13] 98.5% | [14] 100% | [16] 87% | [17] 78.1% | [18] 113% | [19] 100%

COc1ccc(-c2nn(C(=O)NCCN(C)C)cc2-c2ccncc2)cc1Cl
active: [3] -20%
inactive: [1] 33.5% | [2] 15.3% | [4] 54.8% | [5] 31.1% | [6] 63.5% | [7] 20.5% | [8] 34.6% | [9] 25.6% | [10] 39.4% | [11] 32.7% | [12] 43.4% | [13] 49.6% | [14] 17.1% | [15] 47.8% | [16] 51.1% | [17] 34.2% | [18] 47.9% | [19] 34.3%

C=C1C(=O)O[C@H]2[C@H]1CC/C(COC(=O)N[C@@H](Cc1c[nH]c3ccccc13)C(=O)OC)=C\CC[C@@]1(C)O[C@@H]21
inactive: [3] 68.7% | [4] 66.8% | [5] 25.3% | [6] 33.3% | [7] 21.8% | [8] 27.8% | [11] 41.3% | [12] 55.4% | [13] 33.4% | [16] 29.7% | [17] 91.9%
active: [1] -12.1% | [2] -29.5% | [9] -38.5% | [10] 6.71% | [14] -23.2% | [15] 7.04% | [18] -12.3% | [19] -13.2%

COc1cc(NC(=O)CSc2nc3ccc(Cl)cc3c(=O)n2-c2ccccc2)cc(OC)c1OC
inactive: [1] 99.6% | [2] 110% | [3] 71.6% | [4] 99.9% | [5] 92.5% | [6] 80.6% | [7] 83.8% | [8] 75% | [9] 90.8% | [10] 97.2% | [11] 99.8% | [13] 94.3% | [20] 51% | [14] 120% | [15] 92.1% | [16] 83.3% | [17] 46.6% | [18] 70.5%

Cc1ccc([C@H]2c3[nH]c4ccccc4c3C[C@H]3C(=O)N(CCCCCCC(=O)NO)CC(=O)N23)cc1
active: [3] -7.38% | [9] -37.2%
inactive: [1] 102% | [2] 37.2% | [4] 52.5% | [5] 50.7% | [6] 44.3% | [7] 37.4% | [8] 24.1% | [10] 37.5% | [11] 56.7% | [12] 76.2% | [13] 67.6% | [14] 58.7% | [15] 75.1% | [16] 51.2% | [17] 61.9% | [18] 15.2% | [19] 10.9%
